Experimental data: the supplement of paper PMC10849652
Targets with a hit are over-represented here; the source holds about 8,800 in all. About 0.5% of all pairs of compound and target were hits. A number with no mark means an inactive call.

Columns and labels:
Assay in all cases: log2 fold change, soluble protein after heating vs DMSO (PISA); higher = thermal stabilisation; K562 lysate, 10 uM; active = over 0.2 and 3.5 SD of the protein, either way, in both replicates (recomputed)
erlotinib = compound: C#Cc1cccc(Nc2ncnc3cc(OCCOC)c(OCCOC)cc23)c1 [erlotinib]
Outline: (§1)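 Thermal stability, expressed as log-two fold change relative to solvent controls, is given from duplicates. Crude K562 extract in PBS pH 7.4 with 1 mM MgCl2, at 1 mg/mL protein, was treated with 10 μM compound for 30 min and heated in aliquots for 3 min across 48°C-58°C. After pooling, adjustment to 0.5% NP-40 at 4°C and centrifugation at 21,000xg for 90 min, supernatant protein was measured by TMTpro 16plex LC-MS/MS with channel sums equalised.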

[1] = compound: C/C(=N\NC(=O)C1=CC(=CC=C1)S(=O)(=O)N2CCOCC2)/C3=C(C=CC(=C3)Cl)O
Outline: as §1

[2] = compound: C1=CC(=CC=C1C2=NC3=C(N2)C=C(C=C3)C(=O)N)OC4=CC=C(C=C4)Cl
Outline: as §1

[3] = compound: C1=CC2=C(C=CC(=C2)/C=C\3/C(=O)NC(=NCC4=CC=CS4)S3)N=C1
Outline: as §1

[4] = compound: C1=CC2=NC=CN=C2C=C1/C=C/3\C(=O)NC(=O)S3
Outline: as §1

[5] = compound: C1=CC=C(C=C1)C2=NC(=C(N2)C3=CC=NC=C3)C4=CC(=C(C=C4)Cl)O
Outline: as §1

[6] = compound: C1=CC=C2C(=C1)C3=NNC4=CC=CC(=C43)C2=O
Outline: as §1

[7] = compound: C1CCN(C1)C(=O)NC2=CC=CC(=C2)NC3=NC=C(C(=N3)NCCC4=CN=CN4)Br
Outline: as §1

[8] = compound: C1CN(CCC1(CC2=CC=C(C=C2)Cl)N)C3=NC=NC4=C3C=CN4
Outline: as §1

IRAK-1-4 Inhibitor I = compound: C1COCCN1CCN2C3=CC=CC=C3N=C2NC(=O)C4=CC(=CC=C4)[N+](=O)[O-] [IRAK-1-4 Inhibitor I]
Outline: as §1

UniProt O14744, sequence (O14744 whole entry, looked up): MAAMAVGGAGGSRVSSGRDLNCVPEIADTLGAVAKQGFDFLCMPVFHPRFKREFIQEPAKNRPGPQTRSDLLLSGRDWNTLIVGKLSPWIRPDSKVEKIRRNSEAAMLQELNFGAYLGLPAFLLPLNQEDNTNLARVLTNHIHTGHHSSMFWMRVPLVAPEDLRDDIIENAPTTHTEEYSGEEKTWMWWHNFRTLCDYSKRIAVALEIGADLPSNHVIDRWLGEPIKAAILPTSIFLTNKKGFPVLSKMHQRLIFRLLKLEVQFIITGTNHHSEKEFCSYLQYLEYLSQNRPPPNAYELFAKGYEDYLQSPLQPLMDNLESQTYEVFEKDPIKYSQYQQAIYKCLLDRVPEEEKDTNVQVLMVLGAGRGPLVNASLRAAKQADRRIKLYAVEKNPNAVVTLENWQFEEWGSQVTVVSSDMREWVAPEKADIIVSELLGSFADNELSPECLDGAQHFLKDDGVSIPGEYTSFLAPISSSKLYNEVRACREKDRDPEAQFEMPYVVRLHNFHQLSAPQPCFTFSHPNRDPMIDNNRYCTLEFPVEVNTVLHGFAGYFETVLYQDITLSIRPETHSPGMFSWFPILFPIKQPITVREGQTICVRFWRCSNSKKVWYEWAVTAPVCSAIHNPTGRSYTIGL
UniProt O60237, sequence (O60237 whole entry, looked up): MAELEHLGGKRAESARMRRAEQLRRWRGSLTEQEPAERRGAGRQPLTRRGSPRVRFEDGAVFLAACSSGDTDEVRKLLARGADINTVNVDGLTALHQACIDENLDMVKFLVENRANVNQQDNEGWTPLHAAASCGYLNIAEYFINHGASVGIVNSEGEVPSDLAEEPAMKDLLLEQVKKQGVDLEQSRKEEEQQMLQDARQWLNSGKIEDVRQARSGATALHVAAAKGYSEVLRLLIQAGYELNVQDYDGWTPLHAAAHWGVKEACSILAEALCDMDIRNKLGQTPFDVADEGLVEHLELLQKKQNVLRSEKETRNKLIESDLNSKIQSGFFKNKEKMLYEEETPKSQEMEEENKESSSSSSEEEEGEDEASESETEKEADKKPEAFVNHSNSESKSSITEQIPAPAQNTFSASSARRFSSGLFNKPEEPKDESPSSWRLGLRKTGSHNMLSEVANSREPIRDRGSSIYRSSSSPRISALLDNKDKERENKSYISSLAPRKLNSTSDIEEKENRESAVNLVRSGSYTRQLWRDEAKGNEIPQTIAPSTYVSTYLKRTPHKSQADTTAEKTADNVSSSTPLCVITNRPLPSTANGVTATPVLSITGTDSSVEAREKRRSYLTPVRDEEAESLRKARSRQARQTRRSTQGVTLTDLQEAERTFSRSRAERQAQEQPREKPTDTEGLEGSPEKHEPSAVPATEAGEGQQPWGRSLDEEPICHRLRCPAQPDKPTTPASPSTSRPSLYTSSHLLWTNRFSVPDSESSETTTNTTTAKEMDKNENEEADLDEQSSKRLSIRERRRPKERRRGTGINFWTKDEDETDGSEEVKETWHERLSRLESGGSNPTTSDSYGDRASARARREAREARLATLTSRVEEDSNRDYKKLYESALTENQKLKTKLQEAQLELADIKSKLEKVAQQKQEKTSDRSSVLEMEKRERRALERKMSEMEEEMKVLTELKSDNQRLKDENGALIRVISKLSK
UniProt Q8NEB9, sequence (Q8NEB9 whole entry, looked up): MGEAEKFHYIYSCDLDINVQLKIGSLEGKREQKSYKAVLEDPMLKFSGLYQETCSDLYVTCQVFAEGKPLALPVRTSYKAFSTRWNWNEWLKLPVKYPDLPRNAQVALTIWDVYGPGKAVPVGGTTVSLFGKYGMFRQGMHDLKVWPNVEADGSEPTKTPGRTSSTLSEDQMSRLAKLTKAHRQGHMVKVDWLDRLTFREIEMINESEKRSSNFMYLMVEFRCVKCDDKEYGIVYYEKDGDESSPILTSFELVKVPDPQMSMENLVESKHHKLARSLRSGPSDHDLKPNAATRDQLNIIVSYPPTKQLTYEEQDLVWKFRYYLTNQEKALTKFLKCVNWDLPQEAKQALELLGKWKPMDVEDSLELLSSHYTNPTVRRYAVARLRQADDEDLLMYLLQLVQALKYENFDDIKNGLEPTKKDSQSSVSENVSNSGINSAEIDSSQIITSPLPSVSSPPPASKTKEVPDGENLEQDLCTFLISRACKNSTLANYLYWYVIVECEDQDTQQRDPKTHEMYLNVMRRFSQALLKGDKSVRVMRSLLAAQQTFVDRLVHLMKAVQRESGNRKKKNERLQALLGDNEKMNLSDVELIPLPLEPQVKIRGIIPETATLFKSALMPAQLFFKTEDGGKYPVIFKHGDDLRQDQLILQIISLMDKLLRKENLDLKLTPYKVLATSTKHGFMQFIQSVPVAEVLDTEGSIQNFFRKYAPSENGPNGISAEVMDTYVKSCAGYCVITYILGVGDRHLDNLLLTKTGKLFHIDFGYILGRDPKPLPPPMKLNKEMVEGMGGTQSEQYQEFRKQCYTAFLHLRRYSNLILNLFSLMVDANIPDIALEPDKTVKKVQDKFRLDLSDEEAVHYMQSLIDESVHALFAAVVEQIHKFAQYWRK
UniProt Q8TCG2, sequence (Q8TCG2 whole entry, looked up): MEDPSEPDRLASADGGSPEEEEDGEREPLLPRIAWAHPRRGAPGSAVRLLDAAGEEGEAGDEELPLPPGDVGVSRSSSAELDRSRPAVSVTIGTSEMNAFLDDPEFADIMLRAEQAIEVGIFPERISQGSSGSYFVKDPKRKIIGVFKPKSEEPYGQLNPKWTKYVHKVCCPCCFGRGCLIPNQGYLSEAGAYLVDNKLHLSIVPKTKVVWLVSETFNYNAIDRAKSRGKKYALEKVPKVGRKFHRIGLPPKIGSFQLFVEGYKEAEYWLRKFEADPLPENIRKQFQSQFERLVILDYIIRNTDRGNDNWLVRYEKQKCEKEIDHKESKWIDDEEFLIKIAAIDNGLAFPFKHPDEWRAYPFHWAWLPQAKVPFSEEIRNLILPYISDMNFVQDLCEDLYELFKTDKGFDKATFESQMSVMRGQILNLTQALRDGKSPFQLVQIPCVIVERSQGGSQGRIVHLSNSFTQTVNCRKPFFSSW
UniProt Q9H7Z7, sequence (Q9H7Z7 whole entry, looked up): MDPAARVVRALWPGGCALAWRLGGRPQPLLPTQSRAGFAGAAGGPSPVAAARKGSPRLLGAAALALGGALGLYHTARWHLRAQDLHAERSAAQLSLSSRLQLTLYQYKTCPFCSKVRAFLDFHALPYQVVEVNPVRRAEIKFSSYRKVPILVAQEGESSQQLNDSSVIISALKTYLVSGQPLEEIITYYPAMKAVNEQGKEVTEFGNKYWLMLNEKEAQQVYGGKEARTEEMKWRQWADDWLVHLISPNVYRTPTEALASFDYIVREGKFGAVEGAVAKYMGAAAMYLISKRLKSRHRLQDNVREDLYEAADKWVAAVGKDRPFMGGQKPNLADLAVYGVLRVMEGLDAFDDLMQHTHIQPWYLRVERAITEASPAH
UniProt Q9Y446, sequence (Q9Y446 whole entry, looked up): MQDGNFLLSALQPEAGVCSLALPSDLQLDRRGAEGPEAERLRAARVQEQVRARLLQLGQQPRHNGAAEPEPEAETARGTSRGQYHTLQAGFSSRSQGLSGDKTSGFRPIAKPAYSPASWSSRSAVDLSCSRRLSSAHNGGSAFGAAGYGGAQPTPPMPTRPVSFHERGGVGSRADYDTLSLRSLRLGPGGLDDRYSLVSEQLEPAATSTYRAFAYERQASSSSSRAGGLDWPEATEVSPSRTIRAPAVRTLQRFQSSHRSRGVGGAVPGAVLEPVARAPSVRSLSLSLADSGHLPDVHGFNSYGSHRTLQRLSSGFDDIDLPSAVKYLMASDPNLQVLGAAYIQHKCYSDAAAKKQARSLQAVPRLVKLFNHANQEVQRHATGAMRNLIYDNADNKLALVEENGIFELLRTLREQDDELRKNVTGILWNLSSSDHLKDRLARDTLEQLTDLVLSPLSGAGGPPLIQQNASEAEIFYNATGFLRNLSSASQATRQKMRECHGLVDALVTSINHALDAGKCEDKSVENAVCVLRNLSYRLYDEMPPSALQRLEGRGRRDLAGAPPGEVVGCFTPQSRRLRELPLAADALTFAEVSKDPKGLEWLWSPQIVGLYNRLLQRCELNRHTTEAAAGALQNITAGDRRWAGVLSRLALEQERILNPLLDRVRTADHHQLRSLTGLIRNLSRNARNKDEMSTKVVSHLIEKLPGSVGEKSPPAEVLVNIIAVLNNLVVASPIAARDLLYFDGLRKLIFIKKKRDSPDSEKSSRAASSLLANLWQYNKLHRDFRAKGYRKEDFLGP
UniProt Q9UHX1, sequence (Q9UHX1 whole entry, looked up): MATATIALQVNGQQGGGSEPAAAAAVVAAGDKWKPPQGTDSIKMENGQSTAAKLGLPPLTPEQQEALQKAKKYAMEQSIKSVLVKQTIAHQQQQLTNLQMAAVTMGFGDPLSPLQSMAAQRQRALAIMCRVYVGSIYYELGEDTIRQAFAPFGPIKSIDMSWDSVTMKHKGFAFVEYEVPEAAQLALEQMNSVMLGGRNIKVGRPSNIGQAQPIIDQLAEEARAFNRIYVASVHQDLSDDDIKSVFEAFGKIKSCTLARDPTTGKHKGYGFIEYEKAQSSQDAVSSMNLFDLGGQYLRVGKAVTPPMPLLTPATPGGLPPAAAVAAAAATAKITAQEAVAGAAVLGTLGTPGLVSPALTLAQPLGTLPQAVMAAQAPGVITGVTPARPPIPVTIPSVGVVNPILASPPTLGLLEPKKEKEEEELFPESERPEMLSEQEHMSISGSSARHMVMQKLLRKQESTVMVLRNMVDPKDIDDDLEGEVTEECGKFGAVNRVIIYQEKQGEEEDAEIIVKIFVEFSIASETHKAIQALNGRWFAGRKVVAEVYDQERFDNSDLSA
UniProt Q96I23, sequence (Q96I23 whole entry, looked up): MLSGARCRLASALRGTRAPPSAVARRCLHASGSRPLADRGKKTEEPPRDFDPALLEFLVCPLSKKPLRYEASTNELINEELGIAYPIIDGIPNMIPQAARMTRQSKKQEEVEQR

Target	log2 fold change (erlotinib)	log2 fold change [1]	log2 fold change [2]	log2 fold change [3]	log2 fold change [4]	log2 fold change [5]	log2 fold change [6]	log2 fold change [7]	log2 fold change [8]	log2 fold change (IRAK-1-4 Inhibitor I)
PPME1 isoform 4 (UniProt Q9Y570)	-0.002	-0.006	0.023	-0.005	-0.035	0.017	0.065	0.013	0.01	-0.006
PDXDC1 (UniProt Q6P996)	-0.012	0.008	-0.095	0.034	0.013	-0.005	0.024	-0.011	-0.024	-0.006
PTGS1 isoform 6 (UniProt P23219)	-0.044	0.118	0.033	-0.105	-0.005	0.086	-0.03	0.008	-0.025	0.061
PRKDC (UniProt P78527)	0.021	-0.064	-0.029	0.135	0.927 (active)	0.037	0.068	0.122	-0.041	0.02
PCBP2 isoform 8 (UniProt Q15366)	0.118	-0.287	0.024	0.001	-0.039	0.087	-0.041	-0.088	0.01	0.018
PDE4DIP isoform 4 (UniProt Q5VU43)	0.002	-0.026	0.017	0.004	-0.004	0	-0.111	-0.009	0.055	0.024
PUF60 isoform 2 (UniProt Q9UHX1)	0.102	-0.094	0.083	-0.019	-0.064	-0.088	-0.005	-0.045	0.033	-0.011
PFKFB2 (UniProt O60825)	-0.007	-0.012	0.03	-0.004	0.005	-0.02	0.02	-0.004	0.002	-0.001
PIP4K2C (UniProt Q8TBX8)	0.104	-0.289	0.033	0.004	0.496 (active)	0.137	0.127	0.231	-0.055	-0.005
PHLDB1 (UniProt Q86UU1)	0.01	-0.044	0.032	-0.081	-0.031	0.101	-0.158	-0.032	0.068	-0.044
PIK3C3 (UniProt Q8NEB9)	0.014	-0.059	0.004	0.017	0.025	0.009	0.053	-0.084	0.015	0.081
PKP3 isoform 2 (UniProt Q9Y446)	0.063	-0.011	0.042	0.009	0.006	-0.011	-0.02	-0.011	-0.013	0.015
PTGES2 (UniProt Q9H7Z7)	0.008	0.056	-0.133	0.066	-0.054	0.174	0.162	0.028	-0.023	0.161
PRKAR2B (UniProt P31323)	0	0.066	-0.022	-0.025	0.018	-0.03	-0.116	-0.16	-0.131	-0.016
PLIN2 (UniProt Q99541)	0.013	0.024	-0.093	0.004	0.028	-0.015	-0.045	0.021	-0.042	0
PRMT5 (UniProt O14744)	0.002	0	0.032	0.006	0.007	0.017	0.017	0.012	0.019	0.003
PTPN23 (UniProt Q9H3S7)	0.017	-0.029	0.016	-0.01	-0.023	0.008	-0.028	-0.013	-0.003	-0.004
PIP4K2A (UniProt P48426)	-0.04	-0.239 (active)	0.032	0.001	0.225	0.135	0.105	0.103	-0.006	-0.007
PPCDC (UniProt Q96CD2)	-0.019	0.075	0.033	-0.115	0.004	0.002	-0.115	-0.05	0.084	0.023
PIK3R2 (UniProt O00459)	-0.022	-0.02	-0.008	0.097	0.251	-0.09	0.047	0.068	-0.059	-0.01
PI4K2B (UniProt Q8TCG2)	0.023	0.035	-0.041	-0.089	-0.002	-0.047	0.009	-0.07	0.136	0.026
PIK3CB (UniProt P42338)	-0.024	-0.014	-0.045	0.159	0.412	0.019	0.095	0.002	0.052	0.037
PRKD2 isoform 3 (UniProt Q9BZL6)	0.085	-0.047	0.031	-0.112	0.028	0.014	-0.037	-0.175	-0.009	0.021
PWP1 (UniProt Q13610)	-0.02	-0.025	0.045	0.057	0.007	0	0.031	0.008	-0.032	0.005
PIR (UniProt O00625)	0.017	-0.212	0.01	0.034	-0.034	0.006	0.151	0.014	0.027	-0.02
PPP1R12B isoform 6 (UniProt O60237)	-0.081	0.025	-0.103	-0.08	0.057	-0.053	-0.07	-0.123	0.037	0.153
PIP4P2 (UniProt Q8N4L2)	0.023	0.039	-0.03	0.032	-0.076	0.019	-0.029	0.034	0.022	-0.054
PLEKHA5 isoform 6 (UniProt Q9HAU0)	-0.007	-0.021	0.016	-0.058	0.087	-0.021	-0.007	-0.002	-0.04	0.019
PYURF (UniProt Q96I23)	-0.019	0.113	0.117	0.056	0.087	-0.09	-0.108	0.035	0.07	-0.086
